# Data published in PubChem BioAssay (EPA / NIEHS).
# Several values for one entry are separate records, joined by “and”; a condition that tells them apart may be missing. Equal values may be shown once. Inconclusive results are not listed. More than one record can exist for a structure, and the calls need not agree. Activity calls are given as the source filed them. How the source made its calls: active means hit-call score of the fitted dose curve at least 0.9, where 1 is the maximum; inconclusive means response in the unintended direction; inactive means score below 0.9.
# How the values were obtained:
# [1] = target: human Ephrin type-B Receptor 1 (EphB1), EPHB1 (gene 2047) (UniProt P54762); test: NVS_ENZ_hEphB1: NovaScreen (NVS) Enzymatic Assay for human Ephrin type-B Receptor 1 (EphB1) (AID 2283154)
# Method in brief: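 Recombinant EphB1 activity read by fluorescence after mobility-shift separation of product from substrate, 1 h post-dosing. Compounds screened in duplicate at 25 uM; inhibition scored as signal loss relative to DMSO.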
# [2] = target: human Ephrin type-A Receptor 2 (EphA2), EPHA2 (gene 1969) (UniProt P29317); test: NVS_ENZ_hEphA2: NovaScreen (NVS) Enzymatic Assay for human Ephrin type-A Receptor 2 (EphA2) (AID 2283155)
# Method in brief: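 Enzyme activity of recombinant EphA2 read by fluorescence after mobility-shift separation, 1 h after dosing. Chemicals first tested at 25 uM (duplicate); those passing threshold run as concentration series, top 50 uM, single replicate, relative to DMSO.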
# [3] = target: human Ephrin type-A Receptor 1 (EphA1), EPHA1 (gene 2041) (UniProt P21709); test: NVS_ENZ_hEphA1: NovaScreen (NVS) Enzymatic Assay for human Ephrin type-A Receptor 1 (EphA1) (AID 2283158);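 further: activity is signal loss versus DMSO meaning EphA1 kinase inhibition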
# Method in brief: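 Recombinant kinase, fluorescent substrate, mobility-shift separation, fluorescence read at 1 h. Single-point duplicates at 25 uM; hits (e.g., ≥30% inhibition) run singleton concentration-response, max 50 uM. DMSO = negative control/baseline.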
# [4] = target: human Fibroblast Growth Factor Receptor 1 (FGFR1), FGFR1 (gene 2260) (UniProt P11362); test: NVS_ENZ_hFGFR1: NovaScreen (NVS) Enzymatic Assay for human Fibroblast Growth Factor Receptor 1 (FGFR1) (AID 2283159);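 on AC50: hits lower the signal so potencies describe inhibitors of the kinase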
# Method in brief: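 Cell-free recombinant kinase with fluorescent substrate, product separated by electrophoretic mobility shift; read 1 hour after dosing, loss of signal relative to DMSO. Initial screen in duplicate at 25 uM, actives followed in concentration series.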
# [5] = target: human Ephrin type-B Receptor 2 (EphB2), EPHB2 (gene 2048) (UniProt P29323); test: NVS_ENZ_hEphB2: NovaScreen (NVS) Enzymatic Assay for human Ephrin type-B Receptor 2 (EphB2) (AID 2283156)
# Method in brief: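 Compounds were first tested in duplicate at 25 uM, with hits rerun singly in concentration series up to 50 uM. Enzyme activity on fluorescent substrate was read at 1 h by mobility-shift separation, scored as signal loss relative to DMSO.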
# [6] = target: human AKT serine/threonine Kinase 2 (AKT2), AKT2 (gene 208) (UniProt P31751); test: NVS_ENZ_hAKT2: NovaScreen (NVS) Enzymatic Assay for human AKT serine/threonine Kinase 2 (AKT2) (AID 2283141)
# Method in brief: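 Cell-free fluorescence/electrophoretic mobility shift readout of recombinant human AKT2 activity, 1 h after chemical dosing. Duplicate primary screen at 25 uM, then singleton concentration-response up to 50 uM; loss of signal versus DMSO baseline.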
# [7] = target: human Aurora Kinase A - serine/threonine-protein Kinase 6 (AurA), AURKA (gene 6790) (UniProt O14965); test: NVS_ENZ_hAurA: NovaScreen (NVS) Enzymatic Assay for human Aurora Kinase A - serine/threonine-protein Kinase 6 (AurA) (AID 2283142)
# Method in brief: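 Recombinant human AurA activity read by fluorescence after mobility-shift separation of product from substrate; 1 hour incubation. Chemicals first run in duplicate at 25 uM, then concentration series to 50 uM if over threshold; fitted relative to DMSO.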
# [8] = target: human Casein Kinase 2- alpha 2 beta 2 (CK2a2b2), CSNK2A1 (gene 1457) (UniProt P68400); test: NVS_ENZ_hCK2a2b2: NovaScreen (NVS) Enzymatic Assay for human Casein Kinase 2- alpha 2 beta 2 (CK2a2b2) (AID 2283147)
# Method in brief: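 Compounds were first screened in duplicate at 25 uM, and those passing the threshold were re-tested in concentration series up to a 50 uM maximum. Kinase activity of recombinant human CK2 α2β2 was measured 1 h after dosing by fluorescent substrate/product mobility-shift separation.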
# [9] = target: human Dual Specificity Protein Phosphatase 3 (DUSP3), DUSP3 (gene 1845) (UniProt P51452); test: NVS_ENZ_hDUSP3: NovaScreen (NVS) Enzymatic Assay for human Dual Specificity Protein Phosphatase 3 (DUSP3) (AID 2283152);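 further: phosphatase activity of recombinant human DUSP3 on a fluorogenic substrate without cells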
# Method in brief: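 Cell-free fluorescence-intensity enzyme activity assay with recombinant protein and substrate; loss of signal fitted relative to DMSO baseline. Primary screen in duplicate at 25 uM, actives then run in concentration series; measured 0 h after dosing.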
# [10] = target: human Beta-secretase (BACE), BACE1 (gene 23621) (UniProt P56817); test: NVS_ENZ_hBACE: NovaScreen (NVS) Enzymatic Assay for human Beta-secretase (BACE) (AID 2283140);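 further: hits are inhibitors that reduce fluorescent substrate signal versus DMSO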
# Method in brief: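 Enzyme from SF9 cells was incubated 1 hour with compound and fluorogenic substrate, activity read by fluorescence. Single-concentration duplicates at 25 uM preceded concentration-response follow-up; fitting relative to DMSO baseline.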
# [11] = target: human Elastase, ELANE (gene 1991) (UniProt P08246); test: NVS_ENZ_hElastase: NovaScreen (NVS) Enzymatic Assay for human Elastase (AID 2283153)
# Method in brief: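 Concentration-response to 50 uM max, run singly for chemicals passing a threshold (e.g., 30% inhibition) in a duplicate 25 uM single-point screen. Neutrophil-derived human elastase, absorbance read-out of enzyme activity at 1.5 h; DMSO baseline.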
# [12] = target: human Esterase Plasma (ES), BCHE (gene 590) (UniProt P06276); test: NVS_ENZ_hES: NovaScreen (NVS) Enzymatic Assay for human Esterase Plasma (ES) (AID 2283157)
# Method in brief: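 Human plasma-derived enzyme, cell-free, colorimetric readout at 0.25 h. Primary screen 25 uM in duplicate; hits (e.g. ≥30% inhibition) rerun singleton up to 50 uM. DMSO = negative control/baseline.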
# [13] = target: human Caspase 8 (CASP8), CASP8 (gene 841) (UniProt Q14790); test: NVS_ENZ_hCASP8: NovaScreen (NVS) Enzymatic Assay for human Caspase 8 (CASP8) (AID 2283146)
# Method in brief: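 The primary screen tested compounds in duplicate at a single 25 uM concentration, with actives followed up in concentration series. Activity of recombinant (E. coli) protease was measured by fluorescence 1 h post-dose, as signal loss against DMSO.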
# [14] = target: human Casein Kinase 1-delta (CK1D), CSNK1D (gene 1453) (UniProt P48730); test: NVS_ENZ_hCK1D: NovaScreen (NVS) Enzymatic Assay for human Casein Kinase 1-delta (CK1D) (AID 2283148)
# Method in brief: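 Recombinant human CK1-delta, cell-free; fluorescent substrate with electrophoretic mobility-shift separation of product, read 1 h after dosing. Single 25 uM duplicate screen, then concentration-response up to 50 uM; loss of signal vs DMSO.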
# [15] = target: human Colony Stimulating Factor 1 Receptor (CSF1R), CSF1R (gene 1436) (UniProt P07333); test: NVS_ENZ_hCSF1R: NovaScreen (NVS) Enzymatic Assay for human Colony Stimulating Factor 1 Receptor (CSF1R) (AID 2283150)
# Method in brief: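 Compounds screened in duplicate at 25 uM, then concentration-response (top 50 uM) for those passing threshold such as 30% inhibition; recombinant CSF1R activity measured 1 h post-dosing via fluorescent substrate/product mobility-shift separation, loss of signal versus DMSO.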
# [16] = target: human Epidermal Growth Factor Receptor (EGFR), EGFR (gene 1956) (UniProt P00533); test: NVS_ENZ_hEGFR: NovaScreen (NVS) Enzymatic Assay for human Epidermal Growth Factor Receptor (EGFR) (AID 2283151)
# Method in brief: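 Cell-free kinase assay, fluorescence plus electrophoretic mobility shift separating substrate and product, read 1 hour after dosing; loss of signal vs DMSO. Duplicate screen at 25 uM, then concentration-response to 50 uM.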
# [17] = target: human FYN Proto-Oncogene, Src family Tyrosine Kinase (Fyn), FYN (gene 2534) (UniProt P06241); test: NVS_ENZ_hFyn: NovaScreen (NVS) Enzymatic Assay for human FYN Proto-Oncogene, Src family Tyrosine Kinase (Fyn) (AID 2283161)
# Method in brief: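 Cell-free kinase activity read by fluorescence after mobility-shift separation of substrate and product, 1 h post-dose. Initial single concentration 25 uM in duplicate, then concentration-response follow-up; DMSO baseline.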
# [18] = target: Histone deacetylase 3 (Homo sapiens) (UniProt O15379); test: NVS_ENZ_hHDAC3: NovaScreen (NVS) Enzymatic Assay for human Histone Deacetylase 3 (HDAC3) (AID 2283163)
# Method in brief: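 Cell-free enzyme format: loss of fluorescent product after mobility-shift separation, 1 h incubation, recombinant human HDAC3. Single 25 uM duplicate screen first, then concentration series to a 50 uM top for hits; DMSO as baseline.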
# CDK2 (gene 1017) = CDK2 (gene 1017) (UniProt P24941); test: NVS_ENZ_hCDK2: NovaScreen (NVS) Enzymatic Assay for human Cyclin-Cependent Kinase 2 (CDK2) (AID 2283144)
# Method in brief: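 Compounds screened in duplicate at 25 uM, then in singleton concentration-response to a maximum of 50 uM, against recombinant CDK2; kinase activity read 1 hr after dosing by fluorescence with mobility-shift separation of substrate and product.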
# [19] = target: Protein deacetylase HDAC6 (Homo sapiens) (UniProt Q9UBN7); test: NVS_ENZ_hHDAC6: NovaScreen (NVS) Enzymatic Assay for human Histone Deacetylase 6 (HDAC6) (AID 2283164)
# Method in brief: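 Concentration-response runs up to 50 uM followed a duplicate 25 uM single-point screen. Deacetylase activity of recombinant human HDAC6 read by fluorescence after 1 h, with mobility-shift separation of substrate and product; DMSO as baseline.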
# Chain of human Colony Stimulating Factor 1 Receptor (CSF1R), CSF1R (gene 1436) (P07333 whole entry, looked up): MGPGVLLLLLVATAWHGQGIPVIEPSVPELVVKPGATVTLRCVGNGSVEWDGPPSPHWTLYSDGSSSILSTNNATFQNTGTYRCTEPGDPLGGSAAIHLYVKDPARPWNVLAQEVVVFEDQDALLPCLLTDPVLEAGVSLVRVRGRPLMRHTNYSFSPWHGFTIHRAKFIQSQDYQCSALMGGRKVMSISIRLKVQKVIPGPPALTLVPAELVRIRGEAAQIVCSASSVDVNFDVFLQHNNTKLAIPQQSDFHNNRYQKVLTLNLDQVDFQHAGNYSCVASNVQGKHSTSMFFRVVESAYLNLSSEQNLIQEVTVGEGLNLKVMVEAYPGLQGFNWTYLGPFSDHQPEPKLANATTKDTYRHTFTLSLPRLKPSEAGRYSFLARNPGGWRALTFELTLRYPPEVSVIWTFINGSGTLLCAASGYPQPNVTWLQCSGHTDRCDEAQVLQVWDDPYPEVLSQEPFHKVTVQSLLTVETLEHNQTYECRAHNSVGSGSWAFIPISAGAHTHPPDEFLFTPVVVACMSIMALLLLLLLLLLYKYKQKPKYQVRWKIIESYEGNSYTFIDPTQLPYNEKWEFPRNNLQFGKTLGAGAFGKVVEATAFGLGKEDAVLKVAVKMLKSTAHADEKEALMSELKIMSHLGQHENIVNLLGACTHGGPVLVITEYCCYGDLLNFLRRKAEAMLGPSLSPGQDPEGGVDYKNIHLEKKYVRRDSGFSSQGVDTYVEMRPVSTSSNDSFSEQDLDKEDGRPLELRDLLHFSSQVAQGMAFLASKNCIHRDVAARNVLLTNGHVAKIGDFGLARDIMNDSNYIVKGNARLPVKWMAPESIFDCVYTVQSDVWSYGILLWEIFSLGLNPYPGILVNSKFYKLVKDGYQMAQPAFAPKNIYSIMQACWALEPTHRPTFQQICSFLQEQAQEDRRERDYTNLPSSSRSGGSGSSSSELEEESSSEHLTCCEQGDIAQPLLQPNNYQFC
# Chain of human Aurora Kinase A - serine/threonine-protein Kinase 6 (AurA), AURKA (gene 6790) (O14965 whole entry, looked up): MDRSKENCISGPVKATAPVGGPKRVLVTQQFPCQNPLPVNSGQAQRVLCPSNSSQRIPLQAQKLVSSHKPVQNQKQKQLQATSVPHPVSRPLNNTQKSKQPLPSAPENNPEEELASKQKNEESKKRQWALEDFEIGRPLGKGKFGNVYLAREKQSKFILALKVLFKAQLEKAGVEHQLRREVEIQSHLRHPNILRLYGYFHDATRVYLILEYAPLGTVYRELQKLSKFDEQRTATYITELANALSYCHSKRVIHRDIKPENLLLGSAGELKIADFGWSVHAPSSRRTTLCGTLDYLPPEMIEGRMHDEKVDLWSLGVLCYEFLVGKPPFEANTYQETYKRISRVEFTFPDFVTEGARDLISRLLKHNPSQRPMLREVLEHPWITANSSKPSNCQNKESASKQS
# Chain of human Fibroblast Growth Factor Receptor 1 (FGFR1), FGFR1 (gene 2260) (P11362 whole entry, looked up): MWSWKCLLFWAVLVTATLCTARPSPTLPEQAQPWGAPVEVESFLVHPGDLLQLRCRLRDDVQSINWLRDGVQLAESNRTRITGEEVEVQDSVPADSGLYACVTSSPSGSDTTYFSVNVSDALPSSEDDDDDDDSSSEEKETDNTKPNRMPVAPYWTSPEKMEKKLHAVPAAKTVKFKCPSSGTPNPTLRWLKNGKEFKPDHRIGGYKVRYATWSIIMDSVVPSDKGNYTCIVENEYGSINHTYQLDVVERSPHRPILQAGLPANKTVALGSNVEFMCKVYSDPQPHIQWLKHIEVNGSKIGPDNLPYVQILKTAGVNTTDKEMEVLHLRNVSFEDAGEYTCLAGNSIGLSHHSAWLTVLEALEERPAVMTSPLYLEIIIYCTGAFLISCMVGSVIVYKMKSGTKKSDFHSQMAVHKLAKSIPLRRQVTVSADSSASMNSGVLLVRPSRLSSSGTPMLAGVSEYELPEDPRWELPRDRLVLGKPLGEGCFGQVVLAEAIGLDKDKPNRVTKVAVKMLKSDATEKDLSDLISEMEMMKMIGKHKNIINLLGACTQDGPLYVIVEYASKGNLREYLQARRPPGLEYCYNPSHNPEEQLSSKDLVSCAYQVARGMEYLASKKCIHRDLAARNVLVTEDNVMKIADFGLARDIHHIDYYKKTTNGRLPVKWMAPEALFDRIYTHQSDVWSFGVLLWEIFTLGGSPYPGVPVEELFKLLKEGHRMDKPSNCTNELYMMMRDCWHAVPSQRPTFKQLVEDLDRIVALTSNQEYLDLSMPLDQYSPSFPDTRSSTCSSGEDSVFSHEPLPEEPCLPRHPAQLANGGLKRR
# Chain of human Beta-secretase (BACE), BACE1 (gene 23621) (P56817 whole entry, looked up): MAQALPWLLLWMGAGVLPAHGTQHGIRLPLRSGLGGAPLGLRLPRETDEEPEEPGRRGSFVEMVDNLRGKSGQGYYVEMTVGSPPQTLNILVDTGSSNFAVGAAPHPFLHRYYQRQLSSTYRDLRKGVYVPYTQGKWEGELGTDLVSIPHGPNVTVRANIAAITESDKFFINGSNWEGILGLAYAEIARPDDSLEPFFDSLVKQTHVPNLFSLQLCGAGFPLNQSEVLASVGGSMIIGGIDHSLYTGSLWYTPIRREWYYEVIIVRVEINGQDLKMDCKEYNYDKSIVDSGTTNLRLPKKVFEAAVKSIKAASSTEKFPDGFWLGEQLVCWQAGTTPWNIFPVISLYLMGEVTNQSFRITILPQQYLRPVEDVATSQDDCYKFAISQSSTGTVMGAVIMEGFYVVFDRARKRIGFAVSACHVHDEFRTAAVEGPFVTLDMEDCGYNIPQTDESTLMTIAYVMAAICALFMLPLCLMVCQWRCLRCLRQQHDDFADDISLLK
# Chain of human Ephrin type-A Receptor 1 (EphA1), EPHA1 (gene 2041) (P21709 whole entry, looked up): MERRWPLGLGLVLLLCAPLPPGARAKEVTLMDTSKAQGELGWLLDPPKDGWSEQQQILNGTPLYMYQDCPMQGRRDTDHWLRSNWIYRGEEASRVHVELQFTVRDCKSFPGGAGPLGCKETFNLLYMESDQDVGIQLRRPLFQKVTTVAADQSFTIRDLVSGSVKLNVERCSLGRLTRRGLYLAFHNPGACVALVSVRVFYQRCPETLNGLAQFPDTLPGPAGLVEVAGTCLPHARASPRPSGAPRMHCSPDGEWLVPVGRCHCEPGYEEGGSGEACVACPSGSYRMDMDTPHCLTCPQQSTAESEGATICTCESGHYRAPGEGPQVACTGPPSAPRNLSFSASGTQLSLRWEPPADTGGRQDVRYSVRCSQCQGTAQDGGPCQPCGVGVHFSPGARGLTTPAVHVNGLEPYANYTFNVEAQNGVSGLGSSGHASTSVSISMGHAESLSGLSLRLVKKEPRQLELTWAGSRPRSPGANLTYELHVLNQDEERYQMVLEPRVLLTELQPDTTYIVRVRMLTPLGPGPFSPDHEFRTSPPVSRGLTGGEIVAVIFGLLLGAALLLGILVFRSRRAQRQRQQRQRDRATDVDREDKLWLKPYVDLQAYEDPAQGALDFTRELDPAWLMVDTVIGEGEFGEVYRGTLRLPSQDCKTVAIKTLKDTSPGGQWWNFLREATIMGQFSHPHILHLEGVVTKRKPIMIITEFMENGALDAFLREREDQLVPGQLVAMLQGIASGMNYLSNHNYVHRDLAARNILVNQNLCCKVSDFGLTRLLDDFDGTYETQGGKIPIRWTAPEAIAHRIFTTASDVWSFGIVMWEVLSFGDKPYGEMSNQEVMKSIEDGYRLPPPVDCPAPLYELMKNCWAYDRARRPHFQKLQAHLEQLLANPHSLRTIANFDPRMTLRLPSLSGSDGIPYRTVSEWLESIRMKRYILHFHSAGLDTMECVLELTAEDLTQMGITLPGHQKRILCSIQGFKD
# Chain of human Esterase Plasma (ES), BCHE (gene 590) (P06276 whole entry, looked up): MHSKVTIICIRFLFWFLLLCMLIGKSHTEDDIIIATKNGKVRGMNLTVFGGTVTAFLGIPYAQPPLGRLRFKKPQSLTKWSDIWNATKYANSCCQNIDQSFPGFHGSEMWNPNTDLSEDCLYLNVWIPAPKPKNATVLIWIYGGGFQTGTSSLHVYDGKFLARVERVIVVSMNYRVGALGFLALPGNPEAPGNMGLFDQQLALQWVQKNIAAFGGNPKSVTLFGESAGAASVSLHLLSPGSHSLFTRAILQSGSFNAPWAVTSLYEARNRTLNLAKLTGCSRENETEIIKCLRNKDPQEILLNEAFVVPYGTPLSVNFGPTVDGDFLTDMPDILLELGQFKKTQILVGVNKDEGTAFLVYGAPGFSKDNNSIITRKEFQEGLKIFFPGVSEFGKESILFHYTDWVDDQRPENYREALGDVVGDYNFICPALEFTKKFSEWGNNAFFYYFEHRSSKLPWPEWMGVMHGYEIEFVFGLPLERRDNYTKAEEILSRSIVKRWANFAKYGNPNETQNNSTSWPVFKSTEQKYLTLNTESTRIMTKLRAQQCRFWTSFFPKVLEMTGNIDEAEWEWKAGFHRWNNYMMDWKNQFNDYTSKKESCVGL
# Chain of human Casein Kinase 2- alpha 2 beta 2 (CK2a2b2), CSNK2A1 (gene 1457) (P68400 whole entry, looked up): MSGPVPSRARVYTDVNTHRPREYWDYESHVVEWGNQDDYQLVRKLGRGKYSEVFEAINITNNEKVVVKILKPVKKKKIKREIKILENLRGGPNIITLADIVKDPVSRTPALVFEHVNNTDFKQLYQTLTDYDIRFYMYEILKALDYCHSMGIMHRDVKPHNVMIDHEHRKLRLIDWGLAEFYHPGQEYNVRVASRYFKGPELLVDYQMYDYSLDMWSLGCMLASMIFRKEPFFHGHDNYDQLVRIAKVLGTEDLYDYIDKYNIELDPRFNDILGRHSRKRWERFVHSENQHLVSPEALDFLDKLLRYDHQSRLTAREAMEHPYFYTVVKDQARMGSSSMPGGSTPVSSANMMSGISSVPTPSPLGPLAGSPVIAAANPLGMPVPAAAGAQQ
# Chain of human Dual Specificity Protein Phosphatase 3 (DUSP3), DUSP3 (gene 1845) (P51452 whole entry, looked up): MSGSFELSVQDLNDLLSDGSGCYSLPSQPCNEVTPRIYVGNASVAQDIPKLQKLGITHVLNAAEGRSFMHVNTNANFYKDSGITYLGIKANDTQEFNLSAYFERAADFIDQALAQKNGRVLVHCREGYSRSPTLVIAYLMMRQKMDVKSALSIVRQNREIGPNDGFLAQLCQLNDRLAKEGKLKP
compound,measurement,setting,value
CNC(=O)CSP(=S)(OC)OC,outcome,[1],inactive
same,outcome,[2],inactive
same,outcome,[3],inactive
same,outcome,[4],inactive
CCOCN(C(=O)CCl)c1c(C)cccc1CC,outcome,[5],inactive
N#Cc1c(Cl)c(Cl)c(Cl)c(C#N)c1Cl,outcome,[6],inactive
same,outcome,[7],inactive
same,AC50,[8],33.6 µM (active)
same,AC50,[9],17.7 µM (active)
CCC(C)(C)C(=O)OC1=C(c2ccc(Cl)cc2Cl)C(=O)OC12CCCCC2,AC50,[10],17.6 µM (active)
same,outcome,[7],inactive
COP(=S)(OC)Oc1ccc([N+](=O)[O-])cc1,outcome,[11],inactive
same,outcome,[12],inactive
O=C(Nc1ccccc1)Nc1cnns1,AC50,[10],10.7 µM (active)
same,outcome,[7],inactive
same,AC50,[8],10.9 µM (active)
O=C(O)CCCOc1ccc(Cl)cc1Cl,AC50,[8],19 µM (active)
O=S(=O)(O)C(F)(F)C(F)(F)C(F)(F)C(F)(F)C(F)(F)C(F)(F)C(F)(F)C(F)(F)F,AC50,[10],2.29 µM (active) and 2.36 µM (active) and 8.91 µM (active)
same,AC50,[7],25.4 µM (active) and 27.4 µM (active)
same,outcome,[13],inactive
same,AC50,[14],22 µM (active) and 39 µM (active)
same,AC50,[15],18.6 µM (active) and 43.9 µM (active)
same,AC50,[16],25 µM (active) and 17.4 µM (active)
same,AC50,[9],35.6 µM (active)
same,outcome,[9],inactive
same,outcome,[11],inactive
same,AC50,[2],15.8 µM (active)
same,AC50,[4],39.7 µM (active) and 24.3 µM (active)
same,AC50,[17],47 µM (active)
same,AC50,[18],17.4 µM (active) and 10.3 µM (active)
CC(C)N(C(=O)COc1nnc(C(F)(F)F)s1)c1ccc(F)cc1,outcome,CDK2 (gene 1017),inactive
same,AC50,[12],11.8 µM (active)
C[C@H]1[C@H](c2ccc(Cl)cc2)SC(=O)N1C(=O)NC1CCCCC1,outcome,[13],inactive
Cc1cc(C)nc(NC(=O)NS(=O)(=O)c2ccccc2C(=O)OC2COC2)n1,outcome,[6],inactive
CC[C@H](C)[C@H]1O[C@]2(C=C[C@@H]1C)C[C@@H]1C[C@@H](C/C=C(\C)[C@@H](O[C@H]3C[C@H](OC)[C@@H](O[C@H]4C[C@H](OC)[C@@H](O)[C@H](C)O4)[C@H](C)O3)[C@@H](C)/C=C/C=C3\CO[C@@H]4[C@H](O)C(C)=C[C@@H](C(=O)O1)[C@]34O)O2 (tested in a mixture with another compound),AC50,[9],2.74 µM (active)
same,outcome,[1],inactive
same,outcome,[4],inactive
O=[N+]([O-])/N=C1\NCCN1Cc1ccc(Cl)nc1,outcome,[2],inactive
same,outcome,[3],inactive
CCOC1Oc2ccc(OS(C)(=O)=O)cc2C1(C)C (stereo unspecified),outcome,[15],inactive
CNC(=O)/C=C(\C)OP(=O)(OC)OC,AC50,[12],18.3 µM (active)
ClC1C(Cl)C(Cl)C(Cl)C(Cl)C1Cl (stereo unspecified),outcome,[3],inactive
same,outcome,[4],inactive
same,AC50,[19],0.00517 µM (active)
O=C(O)COc1ccc(Cl)cc1Cl,AC50,[8],19.7 µM (active)
same,outcome,[1],inactive
